aSyn 5UTR act = Activators via SNCA 5'UTR binding, MLPCN; alpha-synuclein 5'UTR reporter, activators screen; activity score, % (tested at 7.5 µM), hits read low; 7.1% of 300,000 active; AID 1814; in the data active = activity score below about -60%
Each line names hits and unclear results; the compound was inactive in the other large screens. Only a sample is shown.

Cc1ccc(/C=N/NC(=O)c2cccs2)s1	aSyn 5UTR act -139.1
COC(=O)Oc1ccc(/C=C/C(=O)OC(C)C)cc1OC(=O)OC	aSyn 5UTR act -127.3
CCSc1nnc(NC(=O)NC2CCCCC2)s1	aSyn 5UTR act -64
Cc1nc2sc(C(=O)OC(C)C)c(N)c2c(C)c1C	aSyn 5UTR act -190
O=C(O)c1ccc(N=NNc2cccc([N+](=O)[O-])c2)cc1	aSyn 5UTR act -107
c1csc(CSc2nc3ccccc3s2)c1	aSyn 5UTR act -280
CC(C)(C)c1ccc(-n2ncc3c2CCCC3NC(=O)c2cnccn2)cc1 (stereo not drawn)	aSyn 5UTR act -68
C=CCn1c(=O)c2ccccc2n2c(SCc3nc4ccccc4s3)nnc12	aSyn 5UTR act -97.4
N/C(=N\c1nc2c(c(=O)[nH]1)CCC2)Nc1cccc2ccccc12	aSyn 5UTR act -70.9
O=[N+]([O-])c1cccc(-c2nnc(-c3ccccc3F)o2)c1	aSyn 5UTR act -162
CC(=O)N(/N=C1\Sc2ccccc2C1=O)c1ccccc1C	aSyn 5UTR act -170
O=C(Nc1cccc(F)c1)c1ccc2c(c1)OCCO2	aSyn 5UTR act -111
COc1ccc(S(=O)(=O)NCC2CCCN(Cc3ccc(OC)cc3F)C2)cc1 (stereo not drawn)	aSyn 5UTR act -90
O=C(Nc1cccc(-c2csc(Nc3ccccc3)n2)c1)c1ccccc1	aSyn 5UTR act -142.3
COc1ccc(OCc2nc3ccccc3[nH]2)cc1	aSyn 5UTR act -113.3
COc1ccc(NC(=O)CC2CC3CCC2C3)cn1 (stereo not drawn)	aSyn 5UTR act -68
CN(C)CCN(C(=O)/C=C/c1cccs1)c1nc2c(F)cc(F)cc2s1	none
Cc1cccc(-n2ncc3c(N4CCOCC4)ncnc32)c1	none
O=C1NC(c2ccc(Cl)cc2)Nc2ccccc21 (stereo not drawn)	aSyn 5UTR act -62.0
Fc1cc(F)c2nc(N3CCCC3)sc2c1	aSyn 5UTR act -92.8
O=C(Nc1ccc2nc(-c3ccccc3)oc2c1)c1ccco1	aSyn 5UTR act -227
CCc1sc(C(=O)Nc2cccnc2)cc1Br	aSyn 5UTR act -110
Cc1ccc(-c2onc3ccc(Cl)cc23)cc1	aSyn 5UTR act -63.5
C=C(C)Cn1cnc2c(oc3nc4c(cc32)CCCC4)c1=O	aSyn 5UTR act -85.0
COCCN=C1Sc2nc3ccc(C)cc3cc2CN1Cc1ccco1	aSyn 5UTR act -68
Cc1cc(C)n2nc(C(=O)NNC(=O)c3ccc(Cl)cc3)nc2n1	aSyn 5UTR act -76
CN(C)C=NC(=O)c1cc(C(=O)c2ccc(C(C)(C)C)cc2)c[nH]1	aSyn 5UTR act -87
OCCCNc1cc(-c2ccnc(Nc3cccc(Cl)c3)n2)ccn1	none
O=C(Nc1ccccc1)Nc1ccc2ccccc2n1	aSyn 5UTR act -89.1
Cn1nc(C(=O)Nc2nc3ccccc3[nH]2)ccc1=O	aSyn 5UTR act -94.2
Cn1c(C(=O)NCCC2=CCCCC2)cc2c(=O)n3ccccc3nc21	aSyn 5UTR act -70.2
O=C(N/N=C/c1cccs1)c1ccccn1	aSyn 5UTR act -79
CC(C)(C)C(=O)Nc1nc(-c2ccc3c(c2)OCO3)cs1	aSyn 5UTR act -147
O=c1nc2c(-c3ccccc3F)n[nH]n2c2ccccc12	aSyn 5UTR act -146
COc1ccc(NC(=O)c2cc3ccccc3cc2OC)cc1	aSyn 5UTR act -167.6
COc1cc(C(=O)Nc2cc3c(cc2N2CCCCC2)n(C)c(=O)n3C)cc(OC)c1OC	aSyn 5UTR act -79
CC(C)C[C@@H](CSc1ccccc1)N1CCN(CC(C)C)CCC1=O	aSyn 5UTR act -175
Cc1ccc(NC(=O)c2ccc3c(c2)OCCO3)cc1C	none
CCCCNC(=O)c1cc(-c2ccc(F)cc2)on1	aSyn 5UTR act -591.7
O=[N+]([O-])c1ccc(N2CCN(c3ccccc3)CC2)nc1	aSyn 5UTR act -76
Cc1ccc(-n2cc3c(=O)n(C)c(=O)n(C)c3c2)cc1C	aSyn 5UTR act -107.4
N/C(=N\OC(=O)c1ccoc1)c1ccc(Br)cc1	aSyn 5UTR act -111
COCCn1ccc2c(OCC(=O)Nc3cc(OC)ccc3OC)cccc2c1=O	aSyn 5UTR act -61.6
CC(C)C(O)C1CCN(Cc2nc(-c3cccs3)no2)CC1 (stereo not drawn)	aSyn 5UTR act -108
CC(=O)N(c1nnc(-c2ccc(C)cc2)s1)C1CCCC1	aSyn 5UTR act -83
O=[N+]([O-])c1cc2c(c(CSc3ncccn3)c1)OCOC2	aSyn 5UTR act -63
N#C/C(=N\Nc1ccccc1F)C(=N)N1CCCCC1	aSyn 5UTR act -158
Cc1c(-c2ccccc2)[nH]n2c(=O)c3c(nc12)CCCC3	aSyn 5UTR act -166.2
COc1ccc(-n2c(C)cc(/C=C3\SC(=O)NC3=O)c2C)cc1	aSyn 5UTR act -145.9
Cc1ccc2[nH]c(C)c(/C=N/Nc3nc4ccccc4s3)c2c1	aSyn 5UTR act -140.3
C/C(=N\NC(=O)c1n[nH]c2c1CCC2)c1cccs1	none
O=C(Nc1ccccc1C(F)(F)F)c1cc(-c2ccccc2O)on1	aSyn 5UTR act -141
CC(C)c1ccc(N(C(=O)c2csnn2)C(C(=O)NC(C)(C)C)c2ccncc2)cc1 (stereo not drawn)	aSyn 5UTR act -158.4
Cc1ccc2c(c1)C(=O)C(=O)N2CCCOc1ccccc1	aSyn 5UTR act -68
CS(=O)(=O)n1nc(-c2ccc(Cl)cc2)nc1SCc1ccccc1	aSyn 5UTR act -111.7
O=C(NC1CCCCC1)N1CCc2ccccc21	aSyn 5UTR act -111
Cc1nn(-c2cccc([N+](=O)[O-])c2)c(N)c1-c1ccccc1	aSyn 5UTR act -83
COC(=O)N/N=C/c1cccc(OCCSc2ccc(Cl)cc2)c1	aSyn 5UTR act -82
CCOC(=O)N/N=C/c1c(C)nn(-c2ccccc2Cl)c1Cl	aSyn 5UTR act -90.6
OC1CCC(NC(=S)Nc2ccc(SC(F)F)cc2)CC1 (stereo not drawn)	aSyn 5UTR act -125.8
CCCCCCN1Cc2ccccc2C1	aSyn 5UTR act -117.1
O=C(O)c1ccc(NC(=S)NC(=O)c2ccc3ccccc3c2)cc1	aSyn 5UTR act -64.2
Cc1cc(NC(=O)c2ccco2)no1	aSyn 5UTR act -61.8
Cc1nn(-c2ccccc2)c(C)c1Cc1ccc(O)cc1	aSyn 5UTR act -117
Cc1nnc(SCc2nc3ccccc3s2)n1-c1ccccc1	aSyn 5UTR act -194.6
CC(C)CNC(=O)COC(=O)c1c2c(nc3ccccc13)/C(=C/c1cccs1)CC2	aSyn 5UTR act -110
COc1cc2ccccc2cc1C(=O)Nc1ccc(N2CCN(C)CC2)cc1	aSyn 5UTR act -175.8
Cc1ccccc1/C=C1\CCCc2ccccc2C1=O	aSyn 5UTR act -241.3
CCOc1ccc(C(=O)Nc2c(C(N)=O)oc3ccccc23)cc1	aSyn 5UTR act -115
Clc1ccc(-c2csc(Nc3ccccc3)[n+]2Cc2ccco2)c(Cl)c1	aSyn 5UTR act -269.0
OCCN(Cc1ccccc1)CC(O)COc1ccc(-c2ccccc2)cc1 (stereo not drawn)	aSyn 5UTR act -96
O=C1CCCC1C(=O)Nc1ccc2ccccc2c1 (stereo not drawn)	aSyn 5UTR act -121
Cc1ccc2oc(=O)n(CCCOc3ccccc3)c2c1	aSyn 5UTR act -69
COc1ccccc1NC(CC(=O)c1ccccc1)C(=O)OCC(=O)c1ccc(C)cc1 (stereo not drawn)	aSyn 5UTR act -189.7
Cc1cc(C)nc(Nc2nc3ccccc3s2)n1	aSyn 5UTR act -177

Screening results: PubChem, Broad Institute
